Assay results taken from PubChem BioAssay.

target: Fibroblast growth factor 10 (Homo sapiens) (UniProt O15520); assay: compounds binding fibroblast growth factor 10 – biochemical, small-molecule microarray, 635 nm fluorescence, primary screen (AID 1102); details: FGF10 binding, fluorescence 635 nm, higher = more signal
Sequence (O15520 whole entry, looked up): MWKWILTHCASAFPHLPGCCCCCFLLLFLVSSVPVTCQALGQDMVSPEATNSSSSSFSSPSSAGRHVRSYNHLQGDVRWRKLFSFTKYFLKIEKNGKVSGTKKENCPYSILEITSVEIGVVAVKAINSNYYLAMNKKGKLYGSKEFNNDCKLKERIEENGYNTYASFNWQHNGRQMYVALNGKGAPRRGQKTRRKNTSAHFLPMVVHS

Point of comparison: `C=CCOC(=O)[C@H]1[C@@H]2C(=O)O[C@@H](c3ccccc3)[C@@H](c3ccccc3)N2[C@@H](c2ccc(OCCOC(=O)[C@@H]3C[C@@H]4C(=O)N[C@@H](CCCCN(C)C)C(=O)N4[C@@H]3c3ccc(O)cc3)cc2)[C@]12C(=O)Nc1ccc(I)cc12`, composite z-score 0.735. Against it:
- CCCCCN1CC=CC23O[C@@H]4/C=C\CCCOC(=O)C4[C@H]2C(=O)N(CCCO)[C@@H]3C1=O (some centres undefined) — lower, 0.0154
- CCCC[C@@H]1C[C@H]1[C@@H](NC(=O)c1ccco1)c1ccc(C(=O)OC)cc1 — lower, 0.0373
- CN1C(=O)[C@]2(Cc3ccccc3)N=C(c3ccc(OCCCO)cc3)O[C@@H]2c2ccccc21 — higher, 1.33
- CN(C)CCCNC(=O)[C@@]1(c2ccc([N+](=O)[O-])cc2)CC(=O)N(C2CCCCC2)[C@@H]1c1ccc(CO)cc1I — lower, -0.341
- COCC(=C=CC[C@@H](O)c1ccccc1OCCO)C[C@@H](O)c1cc(Cl)cc(Cl)c1O — higher, 1.23

test system: glycogen synthase kinase-3 (GSK3A per assay name; protocol says GSK3B); assay: compounds binding glycogen synthase kinase-3 – biochemical, small-molecule microarray, 635 nm fluorescence, GSK3A, primary screen (AID 1103); details: fluorescence 635 nm, higher = more signal; note: the record names both GSK3A and GSK3B

Point of comparison: `CCc1oc(CC[C@@H](CO)NC(=O)NCCn2cc(C3(O)CCCCC3)nn2)c(C(=O)OC)c1C(=O)OC`, composite z-score 0.972. Against it:
- Cc1ccc(S[C@]2(C(=O)NCCN3CCOCC3)CC(=O)N(Cc3ccccc3Cl)[C@@H]2c2ccc(CO)cc2)cc1 — lower, -1.4
- C[C@@]1([C@@H](NC(=O)c2ccccc2)c2ccc(-c3ccccc3)cc2)C[C@H]1C1CCCCC1 — lower, -0.82
- COc1ccc(COC2OC[C@]3(C)[C@H]4C5=C(CN3C(=O)OC(C)(C)C)[C@H](C)C(CO)C(CO)C5CC[C@@H]24)cc1 (some centres undefined) — higher, 1.3
- C=C(/C(=C/C[C@@H](OC(C)=O)c1ccc(OCCO)cc1)c1cnc2ccccc2c1)C(C)C — lower, -0.0912
- C=CCOC(=O)[C@@H]1[C@H]2C(=O)O[C@H](c3ccccc3)[C@H](c3ccccc3)N2[C@H](c2ccc(OCCOC(=O)[C@@H]3C[C@@H]4C(=O)N[C@@H](Cc5ccccc5)C(=O)N4[C@@H]3c3ccc(O)cc3)cc2)[C@@]12C(=O)Nc1ccc(I)cc12 — higher, 1.19
- CCCCCC1=C2CNC(CCC)(C(=O)OC)C=C2C(C)C1=O (centres undefined) — lower, -0.111
- C=C(C)C1C(=C)CN([C@H](CO)c2ccccc2)C1=O (some centres undefined) — lower, -0.599
- O=C1C2C=CC(C(O)c3ccc(F)cc3)N(Nc3ccccc3F)C2C(=O)N1c1ccccc1 (centres undefined) — lower, -0.412
- CCOc1cc(C(O)C2C=CC3C(=O)N(c4ccccc4)C(=O)C3N2Nc2ccccc2)ccc1O (centres undefined) — lower, 0.0622
- CCCCCN1CC=CC23O[C@@H]4/C=C\CCCOC(=O)C4[C@H]2C(=O)N(C(CO)C(C)C)[C@@H]3C1=O (some centres undefined) — lower, -0.949
- CC(CO)N1C(=O)[C@@H]2C3C(=O)OCCC/C=C\[C@H]3OC23C=CCN(c2ccc4ccccc4c2)C(=O)[C@@H]13 (some centres undefined) — lower, -0.974
- COCCCNC(=O)C1N=C(c2ccc(OCCCO)cc2)N(c2ccccc2)O1 (centres undefined) — lower, 0.781
- COCCOC(=O)N1C(=O)[C@@]2(c3cc(C#CCCO)ccc31)[C@H](C(=O)N1CCN(c3ncccn3)CC1)[C@H]1C(=O)O[C@H](c3ccccc3)[C@H](c3ccccc3)N1[C@@H]2c1ccccc1OCCO — higher, 1.26
- CS(=O)(=O)CCOC(=O)C1=CC(CCCO)=CC(c2ccc(CN3CCCC3)cc2)N(Cc2cc3c(cc2Br)OCO3)C=C1C(=O)OCCS(C)(=O)=O (centres undefined) — higher, 1.27
- CCOC(=O)[C@H]1CC=C2CC1C(=O)N1CCC[C@@H]1[C@@H]2O[Si](C)(C)C(C)(C)C (some centres undefined) — lower, -1.22
- COC(=O)[C@@]1(Cc2ccccc2)[C@H]2c3cc(C(=O)N4CCCC4)n(Cc4cccc5ccccc45)c3C[C@H]2CN1C(=O)c1ccccc1 — lower, -0.348
- CC(C)(C)OC(=O)CC[C@]1(C(=O)NCC(O)CO)COC(c2ccc(OCCCO)cc2)=N1 (some centres undefined) — lower, 0.435
- COCCOC(=O)N1C(=O)[C@@]2(c3cc(C#Cc4ccc(OC)cc4)ccc31)[C@H](C(=O)N1CCCCCCC1)[C@H]1C(=O)O[C@H](c3ccccc3)[C@H](c3ccccc3)N1[C@@H]2c1ccc(OCCO)cc1 — higher, 1.33
- O=C(NCc1ccccc1)[C@@H]1c2ccccc2C(=O)N(CC23CC4CC(CC(C4)C2)C3)[C@H]1c1ccc(CO)cc1 — higher, 1.31
- COC(=O)[C@@]1(Cc2ccc(OC)cc2)[C@H]2c3cc(C(=O)N(C)C)n(Cc4cccc5ccccc45)c3C[C@H]2CN1C(=O)c1ccccc1 — lower, 0.329
- COc1ccc(C(O)C2C=CC3C(=O)N(c4ccccc4)C(=O)C3N2Nc2ccccc2F)cc1OCc1ccccc1 (centres undefined) — lower, 0.693
- COc1ccc(CCNC(=O)[C@@]2(C)c3ccccc3C(=O)N(Cc3cc(F)cc(C(F)(F)F)c3)[C@H]2c2ccc(CO)cc2)cc1 — lower, -0.596
